Test results reported in PubChem BioAssay.
Active and inactive are the calls of the source.

Tests used:
Albumin (Bos taurus) = Albumin (Bos taurus) (UniProt P02769); test: bovine serum albumin binders on microarray, profiling panel, artefact control for SMM control protein annotation, biochemical, small-molecule microarray, Alexa647 label, 635/667 nm fluorescence (AID 1118); settings: BSA-A647 binding, fluorescence 635 nm, higher = more signal;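 further: score merges 667 nm emission intensity and signal-to-noise per printed compound spot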
[1] = small-molecule microarray binders of probe aXIP, primary screen, biochemical, NeuroSMM set, 635/667 nm fluorescence (AID 1119); settings: higher = more signal, called active from +8 up or from −8 down;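 further: probe is the protein aXip251-270 applied at 1 µg/mL to compound-printed slides; binding of probe to printed compounds measured as 667 nm fluorescence plus signal to noise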
[2] = small-molecule binders of probe aNOTCH3, primary screen, biochemical, small-molecule microarray, 635/667 nm fluorescence (AID 1120); settings: higher = more signal;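 further: probe is a biotin-tagged antibody raised against NOTCH3 rather than NOTCH3 protein; score merges spot fluorescence near 667 nm with spot signal to noise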
[3] = small-molecule binders of probe aNOTCH2, primary screen, biochemical, small-molecule microarray, 635/667 nm fluorescence (AID 1121); settings: higher = more signal;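 further: score merges feature fluorescence read at 667 nm with its signal to noise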
[4] = target: Carbonic anhydrase 2 (Homo sapiens) (UniProt P00918); test: CAII small-molecule binders, profiling panel, biochemical, small-molecule microarray, Alexa647-labelled CAII (AID 1122); settings: CAII-A647 binding fluorescence, higher = more signal
[5] = COS7 lysate on small-molecule microarray, probe aHis, 635 nm (AID 1123); settings: COS7 cell lysate, fluorescence, higher = more signal;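 further: z-score combines 667nm fluorescence intensity with signal-to-noise per printed compound spot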
[6] = compound binding in COS7 lysate, probe aLAP1, primary screen, cell lysate, small-molecule microarray (AID 1124); settings: probe aLAP1, fluorescence, higher = more signal;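 further: lysate comes from COS7 cells expressing LAP1 and is applied at 0.3 µg/mL; score merges spot fluorescence near 667 nm with signal-to-noise over triplicate slides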
Sam68 (KHDRBS1) = test: Sam68 small-molecule binders, primary screen, biochemical, small-molecule microarray, 635 nm fluorescence (AID 1125); settings: small-molecule microarray binding, higher = more signal;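 further: score merges 667 nm channel intensity with signal to noise over triplicate slides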
[7] = tested on: Chordin-like protein 2 (CHRDL2); test: CHRDL2 small-molecule binders, primary screen, biochemical, small-molecule microarray, 635 nm fluorescence (AID 1126); settings: small-molecule microarray binding, fluorescence 635 nm; higher = more signal;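 further: printed compound slides probed with Chrdl2 protein at 4 µg/mL for 1 h at 4 C; score merges 667 nm emission intensity with signal to noise over three replicate slides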
[8] = target: Concanavalin-A (Canavalia ensiformis) (UniProt P02866); test: ConA small-molecule binders, primary screen, artefact control for SMM control protein annotation, biochemical, small-molecule microarray, Alexa647 label, 635 nm (AID 1127); settings: ConA-A647 binding fluorescence, higher = more signal;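 further: z combines 667 nm emission intensity with signal-to-noise across three replicate slides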
[9] = anti-His antibody binders, primary screen, artefact control for SMM control protein annotation, biochemical, small-molecule microarray, 635 nm fluorescence (AID 1128); settings: anti-His Alexa647 antibody binding, higher = more signal;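 further: score merges feature fluorescence with signal-to-noise for each printed compound spot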
[10] = tested on: Human papillomavirus type 1a E7 protein (residues 1-88); test: HPV1a E7 small-molecule binders, primary screen, biochemical, small-molecule microarray, residues 1-88, 635 nm (AID 1129); settings: small-molecule microarray binding, fluorescence 635 nm; higher = more signal
[11] = target: Focal adhesion kinase 1 (Homo sapiens) (UniProt Q05397); test: small-molecule microarray binders of FAK, primary screen, biochemical, 635/667 nm fluorescence, BSA, DTT (AID 1130); settings: PTK2 binding, 635 nm fluorescence, higher = more signal;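 further: composite of spot emission at 667 nm and signal to noise over triplicate slides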
[12] = tested on: Fibrinogen (Alexa647-labelled); test: fibrinogen binders on compound microarrays, profiling panel, artefact control for SMM control-protein annotation, biochemical, small-molecule microarray, 635/667 nm fluorescence (AID 1131); settings: fibrinogen-A647 binding fluorescence, higher = more signal;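 further: z-score merges 667 nm fluorescence with per-spot signal-to-noise over triplicate slides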
[13] = target: Follistatin (Homo sapiens) (UniProt P19883); test: follistatin binders on small-molecule microarrays, primary screen, biochemical, small-molecule microarray, 635/667 nm fluorescence (AID 1132); settings: FST binding, 635 nm fluorescence, higher = more signal
[14] = target: Fibroblast growth factor 2 (Homo sapiens) (UniProt P09038); test: FGF2 binders on small-molecule microarrays, primary screen, biochemical, small-molecule microarray, 635/667 nm fluorescence (AID 1133); settings: small-molecule microarray binding, FGF2, fluorescence 635/667; higher = more signal
[15] = mitochondrial membrane potential change in A549 cells, profiling panel, cell-based, JC-1 fluorescence, basal, 24 h, 100 nL (AID 1138); settings: higher = more signal;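 further: A549 lung adenocarcinoma cells under basal conditions with no added stimulus; test concentration not given here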
Lefty1 = Lefty1 binders on small-molecule microarrays, primary screen, biochemical, small-molecule microarray, 635/667 nm fluorescence (AID 1139); settings: small-molecule microarray binding, fluorescence 635/667; higher = more signal
[16] = tested on: wheat germ agglutinin (Triticum aestivum), Alexa647-labelled; test: wheat germ agglutinin binders on compound microarrays, profiling panel, artefact control for SMM control-protein annotation, biochemical, small-molecule microarray, 635/667 nm fluorescence (AID 1140); settings: WGA-A647 binding, 635 nm fluorescence, higher = more signal;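 further: score merges 667 nm feature emission with signal to noise over triplicate slides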
[17] = target: Luciferin 4-monooxygenase (Photinus pyralis) (UniProt P08659); test: firefly luciferase enzyme inhibitors, primary screen, biochemical, luminescence, purified enzyme, 2006 set (AID 1141); settings: SteadyGlo luminescence, 30 min, higher = more signal, called active from +8 up or from −8 down;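 further: cell-free assay with purified firefly luciferase at 100 ng per well in PBS; test concentration not given here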
Chain of Luciferin 4-monooxygenase (Photinus pyralis) (P08659 whole entry, looked up): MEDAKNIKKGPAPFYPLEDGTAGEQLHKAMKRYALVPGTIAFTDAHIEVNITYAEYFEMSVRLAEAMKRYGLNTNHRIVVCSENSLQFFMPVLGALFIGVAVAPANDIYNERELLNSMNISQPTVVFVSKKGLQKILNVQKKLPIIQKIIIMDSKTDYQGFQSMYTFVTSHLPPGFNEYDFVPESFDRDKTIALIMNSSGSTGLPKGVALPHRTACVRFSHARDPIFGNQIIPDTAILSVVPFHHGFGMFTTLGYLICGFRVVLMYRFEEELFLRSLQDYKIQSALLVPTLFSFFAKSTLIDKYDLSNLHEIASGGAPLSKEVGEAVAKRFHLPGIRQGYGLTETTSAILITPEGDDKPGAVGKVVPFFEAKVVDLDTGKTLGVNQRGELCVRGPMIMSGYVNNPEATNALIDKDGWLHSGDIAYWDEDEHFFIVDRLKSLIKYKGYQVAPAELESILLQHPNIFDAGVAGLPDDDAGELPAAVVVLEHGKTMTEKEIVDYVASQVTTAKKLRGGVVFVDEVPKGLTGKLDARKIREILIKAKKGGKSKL

Chain of Fibroblast growth factor 2 (Homo sapiens) (P09038 whole entry, looked up): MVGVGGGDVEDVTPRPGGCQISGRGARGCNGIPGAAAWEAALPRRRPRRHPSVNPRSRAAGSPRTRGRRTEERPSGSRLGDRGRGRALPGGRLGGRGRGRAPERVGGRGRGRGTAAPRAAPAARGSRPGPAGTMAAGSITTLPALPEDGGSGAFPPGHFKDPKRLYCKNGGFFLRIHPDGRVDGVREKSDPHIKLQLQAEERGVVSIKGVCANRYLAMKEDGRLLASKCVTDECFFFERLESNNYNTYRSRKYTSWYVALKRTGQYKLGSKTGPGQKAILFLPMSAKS
Chain of Albumin (Bos taurus) (P02769 whole entry, looked up): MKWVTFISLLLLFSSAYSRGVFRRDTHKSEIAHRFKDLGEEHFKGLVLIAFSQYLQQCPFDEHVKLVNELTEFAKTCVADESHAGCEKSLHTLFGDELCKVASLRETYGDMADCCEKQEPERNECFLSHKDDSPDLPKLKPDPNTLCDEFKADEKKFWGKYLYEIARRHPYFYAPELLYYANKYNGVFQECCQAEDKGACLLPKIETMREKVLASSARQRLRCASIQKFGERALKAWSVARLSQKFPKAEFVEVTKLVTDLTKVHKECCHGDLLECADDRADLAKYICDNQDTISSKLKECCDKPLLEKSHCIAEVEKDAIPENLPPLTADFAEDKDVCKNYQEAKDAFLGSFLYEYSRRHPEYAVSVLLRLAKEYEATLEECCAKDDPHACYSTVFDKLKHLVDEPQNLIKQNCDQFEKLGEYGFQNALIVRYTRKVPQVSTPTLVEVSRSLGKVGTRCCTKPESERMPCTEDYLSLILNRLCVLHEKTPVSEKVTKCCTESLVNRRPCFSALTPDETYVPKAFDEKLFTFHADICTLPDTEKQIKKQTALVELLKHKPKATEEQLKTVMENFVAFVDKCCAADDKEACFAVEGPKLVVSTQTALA
Chain of Follistatin (Homo sapiens) (P19883 whole entry, looked up): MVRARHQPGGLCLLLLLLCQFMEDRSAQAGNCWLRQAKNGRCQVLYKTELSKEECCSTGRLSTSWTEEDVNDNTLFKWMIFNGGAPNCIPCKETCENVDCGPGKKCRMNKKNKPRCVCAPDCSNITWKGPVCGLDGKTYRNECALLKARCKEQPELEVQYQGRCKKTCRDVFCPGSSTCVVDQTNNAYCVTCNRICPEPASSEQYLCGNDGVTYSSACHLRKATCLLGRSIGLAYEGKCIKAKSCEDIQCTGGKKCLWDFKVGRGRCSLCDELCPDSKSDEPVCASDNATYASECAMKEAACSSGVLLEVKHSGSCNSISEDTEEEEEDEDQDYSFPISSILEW
Chain of Focal adhesion kinase 1 (Homo sapiens) (Q05397 whole entry, looked up): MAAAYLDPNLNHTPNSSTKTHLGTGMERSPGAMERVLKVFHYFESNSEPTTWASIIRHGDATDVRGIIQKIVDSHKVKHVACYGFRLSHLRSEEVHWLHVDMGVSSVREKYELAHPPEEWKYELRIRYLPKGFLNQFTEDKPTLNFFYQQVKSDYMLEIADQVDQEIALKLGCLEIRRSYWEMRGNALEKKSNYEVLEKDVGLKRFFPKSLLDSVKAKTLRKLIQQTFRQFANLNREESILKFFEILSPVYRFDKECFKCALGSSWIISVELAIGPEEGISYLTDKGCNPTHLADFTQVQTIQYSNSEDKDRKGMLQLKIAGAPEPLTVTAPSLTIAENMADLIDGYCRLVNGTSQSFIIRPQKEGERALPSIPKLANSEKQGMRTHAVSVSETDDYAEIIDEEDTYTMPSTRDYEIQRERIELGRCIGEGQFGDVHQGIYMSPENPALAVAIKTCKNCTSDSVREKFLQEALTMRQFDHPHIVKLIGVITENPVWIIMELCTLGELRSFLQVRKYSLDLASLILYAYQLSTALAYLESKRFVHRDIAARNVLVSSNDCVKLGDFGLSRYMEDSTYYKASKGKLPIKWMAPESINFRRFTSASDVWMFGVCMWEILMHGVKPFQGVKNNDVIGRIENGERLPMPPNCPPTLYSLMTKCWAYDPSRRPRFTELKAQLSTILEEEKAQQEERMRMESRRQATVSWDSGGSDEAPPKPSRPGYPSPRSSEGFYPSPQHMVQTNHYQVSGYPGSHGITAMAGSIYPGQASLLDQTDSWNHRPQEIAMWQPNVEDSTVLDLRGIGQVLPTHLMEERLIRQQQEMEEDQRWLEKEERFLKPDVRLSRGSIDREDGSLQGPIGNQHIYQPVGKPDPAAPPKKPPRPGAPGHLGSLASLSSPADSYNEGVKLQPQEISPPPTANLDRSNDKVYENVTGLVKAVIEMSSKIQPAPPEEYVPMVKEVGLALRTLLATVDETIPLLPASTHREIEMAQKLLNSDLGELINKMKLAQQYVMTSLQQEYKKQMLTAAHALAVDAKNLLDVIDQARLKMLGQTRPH
Chain of Concanavalin-A (Canavalia ensiformis) (P02866 whole entry, looked up): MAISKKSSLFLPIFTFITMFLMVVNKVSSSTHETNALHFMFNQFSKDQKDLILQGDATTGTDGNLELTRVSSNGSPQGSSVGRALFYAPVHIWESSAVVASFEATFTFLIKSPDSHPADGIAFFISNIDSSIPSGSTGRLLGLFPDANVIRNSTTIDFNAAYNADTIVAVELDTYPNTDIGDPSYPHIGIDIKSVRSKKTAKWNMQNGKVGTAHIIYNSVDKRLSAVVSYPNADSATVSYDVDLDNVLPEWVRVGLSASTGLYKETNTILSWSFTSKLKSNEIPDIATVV

Compound | composite z-score (Albumin (Bos taurus)) | composite Z-score [1] | composite z-score [2] | composite z-score [3] | composite z-score [4] | composite z-score [5] | composite z-score [6] | composite z-score (Sam68 (KHDRBS1)) | composite z-score [7] | composite z-score [8] | composite z-score [9] | composite z-score [10] | composite z-score [11] | composite z-score [12] | composite z-score [13] | composite z-score [14] | z-score [15] | composite z-score (Lefty1) | composite z-score [16] | z-score [17]
C#CCCCON=C1C[C@@H](O)[C@@H](O)[C@@H]2[C@@H]3C(=O)N(C4CCCCC4)C(=O)[C@@H]3CC[C@@H]12 | 0.42 | 0.0436 (inactive) | -0.11 | -0.129 | 0.621 | 0.65 | 0.172 | -0.513 | 0.422 | 0.335 | 0.16 | 0.256 | 0.394 | 0.486 | 0.513 | 0.0704 | -0.404 | 0.363 | 0.329 | -0.0138 (inactive)
COC(=O)[C@H](C)NC(=O)CCC1CC(OC(=O)NCc2cccc3ccccc23)CC2(CCCC(COC(=O)NCCC(C)C)O2)O1 (stereo not given in full) | 0.168 | 0.559 (inactive) | -0.095 | -0.124 | 0.24 | 1.01 | 0.127 | 0.997 | 0.229 | -0.087 | 0.164 | 1.18 | 0.287 | -1.15 | 0.295 | 0.803 | 0.95 | 0.36 | 0.268 | 0.652 (inactive)
O=C1CCCC=C1C(O)c1ccc([N+](=O)[O-])cc1 (stereo not given) | 0.265 | -0.163 (inactive) | 0.0494 | -0.148 | -0.187 | -0.251 | 0.0252 | -0.311 | 0.0616 | -0.343 | -0.162 | 0.154 | -0.126 | -0.101 | -0.102 | 0.511 | -0.115 | 0.0283 | -0.199 | -0.171 (inactive)
Cc1ccc2[nH]c3nc(CCCn4ccnc4-c4ccccc4)nnc3c2c1 | 0.414 | -0.375 (inactive) | 0.079 | -0.176 | 0.465 | 0.656 | 0.0559 | 1.05 | 0.763 | 1.1 | 0.663 | 1.08 | 0.0863 | 0.826 | 0.757 | 1.19 | 0.524 | 0.802 | 0.676 | 0.36 (inactive)
COc1ccc(-c2cnnc(CCCn3ccnc3-c3ccccc3)n2)cc1 | 0.223 | 0.391 (inactive) | 0.291 | -0.126 | 0.536 | 0.0412 | 1.08 | 0.943 | 0.919 | 0.418 | 1.39 | 0.538 | 0.107 | 0.747 | 0.836 | 0.475 | 0.787 | 0.592 | 0.138 | 0.313 (inactive)
COc1ccc(COC(=O)NN=C2C[C@@H](O)[C@@H](O)[C@@H]3[C@@H]4C(=O)N(c5cccc(Oc6ccccc6)c5)C(=O)[C@@H]4CC[C@H]23)cc1 | 0.64 | -0.626 (inactive) | 0.0793 | -0.0665 | -0.0831 | 0.852 | -0.0241 | -0.546 | -0.636 | 0.433 | 0.362 | -0.476 | 0.407 | 0.744 | -0.355 | -0.603 | -0.593 | -0.258 | 0.916 | 0.911 (inactive)
CC(C)CN1CCc2nc(-c3ccccc3)c3c(c2C1)CO[C@@H](C)C3 | 0.729 | -0.548 (inactive) | 0.0636 | 0.0341 | 0.465 | 0.798 | 0.0322 | 1.29 | 0.53 | 1.11 | 0.454 | 1.16 | 0.741 | 0.756 | 0.785 | 0.525 | 0.0232 | 0.923 | 0.963 | -0.628 (inactive)
CC(C)[C@@H](OCc1ccccc1)[C@H](C)C=NO[C@H](C)c1cn([C@@H]2COC[C@H]2O)nn1 | 0.378 | -0.0641 (inactive) | 0.307 | -0.156 | -0.133 | 0.811 | 0.388 | 1.3 | 0.0507 | 0.584 | 0.0202 | 0.693 | 0.279 | 0.0524 | 0.229 | 0.422 | -0.245 | 0.957 | -0.0886 | 1.06 (inactive)
CC(C)CON=C1C[C@@H](O)[C@@H](O)[C@@H]2[C@@H]3C(=O)N(Cc4ccccc4)C(=O)[C@@H]3CC[C@H]12 | 0.428 | -0.288 (inactive) | -0.0679 | -0.122 | 0.0889 | 0.211 | -0.366 | 0.51 | 0.447 | 0.321 | 0.247 | 0.502 | 0.052 | 0.666 | 0.363 | 0.474 | -1.03 | 0.669 | 0.134 | 1.14 (inactive)
C=CC[C@@H]1C=C[C@H](ON=C(C)CCN2CCCc3nc(C)c(C)cc32)[C@@H](CO)O1 | -0.858 | 2.94 (inactive) | 0.712 | 0.276 | -0.1 | 0.735 | 0.629 | 1.32 | 1.3 | -0.12 | 0.229 | 0.736 | 0.817 | -0.355 | 1.25 | 1 | 0.289 | 1.16 | -0.205 | 0.949 (inactive)
O=C1C2=CC[C@H]3C(=O)N(C4CCCCC4)C(=O)[C@H]3[C@H]2[C@H](O)[C@@H]2O[C@H]12 | 0.964 | -0.631 (inactive) | -0.199 | -0.149 | 0.335 | -0.888 | -0.17 | -2.02 | 0.0365 | -0.21 | -0.242 | -0.958 | -0.504 | 0.0555 | -0.864 | -0.682 | -1.65 | -0.455 | -0.685 | -0.389 (inactive)
